Compound activity (PubChem BioAssay)
Sampled rows, rich in hits. Any-hit rate of the full collection: about 8.2%.
MCF10A rerep: A quantitative high throughput screen for small molecules that induce DNA re-replication in MCF 10a normal breast cells | 350,000 compounds, 2.9% hits | Potency, µM (highest dose often 46.1 µM), without a hit: top-dose activity, positive = re-replication, usual class: activators | MCF 10A DNA re-replication, Hoechst nuclear intensity, 48 h; note: % of control where 0% means no effect; nearly all actives have a fitted effect of over 50% in size
KB-V1 cytotox: qHTS assay for MDR1-selective chemotherapeutics: Primary screen using the drug-selected MDR subline cells KB-V1; KB-V1 MDR cells viability, CellTiter-Glo, 72 h; Potency, µM (series often up to 46.1 µM), most hits filed as cytotoxic; 400,000 compounds, 3.4% hits; note: % is set by controls: 0 for no effect and ±100 for the full control effect; nearly all actives have a fitted effect of over 60% in size
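Drug-selected KB-V1 cells, grown in DMEM lacking phenol red with 10% FBS, receive compound titrations; after three days at 37 degrees C, surviving cell ATP is quantified by CellTiter-Glo luminescence and responses normalized and curve-fitted.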
KB-3-1 cytotox: qHTS assay for MDR1-selective chemotherapeutics: Primary screen using the parental adenocarcinoma cell KB-3-1. Potency, µM (doses to about 46.1 µM), most hits filed as cytotoxic. KB-3-1 viability, CellTiter-Glo ATP luminescence, 72 h. AID 1347075, 2019. 400,000 compounds, 1.4% hits; note: % is set by controls: 0 for no effect and ±100 for the full control effect; nearly all actives have a fitted effect of over 60% in size
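Cells are dispensed, compounds pinned in, plates held at 37 °C for 72 h, then CellTiter-Glo is added and luminescence read after 10 minutes. Cell line: parental KB-3-1 in phenol-red-free DMEM, 10% FBS.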
SW480 rereplic: A quantitative high throughput screen for small molecules that induce DNA re-replication in SW480 colon adenocarcinoma cells; SW480 DNA re-replication, Hoechst DNA content imaging, 48 h; Potency, µM (highest dose often 46.1 µM), without a hit: top-dose re-replication activation, hits mostly activators; 340,000 compounds, 1.8% hits; note: % of control where 0% means no effect; nearly all actives have a fitted effect of over 55% in size
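DNA re-replication was detected as more nuclei of elevated Hoechst intensity after 48 hr exposure to compound (23 nL pinned per well of 250 cells).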
ELG1 repair inh: qHTS screen for small molecules that inhibit ELG1-dependent DNA repair in human embryonic kidney (HEK293T) cells expressing luciferase-tagged ELG1. 330,000 compounds, 2.3% hits. HEK293T ELG1-luciferase reporter, luminescence, 16 h; DNA damage induced by 5-fluorouridine. Potency, µM (highest dose often 46.1 µM), inactives show at the top dose activity change, negative = inhibition, usual class: inhibitors; note: % is set by controls: 0 for no effect and ±100 for the full control effect; nearly all actives have a fitted effect of over 55% in size
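Step one: seed 2,000 cells per well. Step two: pin-transfer compound or DMSO alongside 5-fluorouridine. Step three: incubate 16 hr, 37 °C, 5% CO2. Step four: add ONE-Glo, wait 30 min, read luminescence.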
* = called active by the depositor; ! = not active in a repeat; [ ] = remark or other dose. Calls come from the whole dose curve; as a rule, active = well fitted curve in the direction sought with a large enough effect; inconclusive = small, poorly fitted or top-dose-only effect, or another doubt; inactive = no such curve, though single readings can be large; an effect the other way counts as inactive or inconclusive. Potency is the fitted concentration of half-maximal effect.

For Cc1cccc(N2CCN(C(=O)c3[nH]c(C(F)(F)F)nc3-c3ccccc3)CC2)c1C the results were KB-V1 cytotox inconclusive and KB-3-1 cytotox 2.3µM*.
For Cc1ccc(CNCC(=O)Nc2cccc(S(=O)(=O)NC3=NCCCCC3)c2)cc1 the results were MCF10A rerep 20%, KB-V1 cytotox inconclusive, KB-3-1 cytotox inactive, SW480 rereplic -3% and ELG1 repair inh -8%.
`COc1ccc(SC[C@H](C)CN2CC[C@H](C(C)(C)C)CCC2=O)cc1` gave MCF10A rerep inconclusive, KB-V1 cytotox 15µM*!, KB-3-1 cytotox inconclusive, SW480 rereplic 1% and ELG1 repair inh -13%.
For Nn1cnc2c(c1=O)C1(CCCCC1)Cc1ccccc1-2 the results were MCF10A rerep inconclusive, KB-V1 cytotox inconclusive, KB-3-1 cytotox inconclusive, SW480 rereplic inconclusive and ELG1 repair inh -4%.
`Cc1cc(/C=C2\SC(=S)N(C)C2=O)c(C)n1-c1cccc(O)c1` gave MCF10A rerep 13µM*, KB-V1 cytotox inconclusive, KB-3-1 cytotox inconclusive, SW480 rereplic 17% and ELG1 repair inh inconclusive.
Screening O=C1CCCC2=C1C1(CCSC1)N=C(Nc1nc3ccccc3o1)N2 (centres undefined) returned KB-V1 cytotox inactive and KB-3-1 cytotox inactive.
For Cc1ccccc1CN1N=C(/C=C/c2ccccc2)CCC1=O the results were MCF10A rerep 0%, KB-V1 cytotox inconclusive, KB-3-1 cytotox inactive, SW480 rereplic -1% and ELG1 repair inh inconclusive.
`CN(C)c1ccc(-c2ccnc3c2CC(C)(C(=O)NCc2cccs2)O3)cc1` (centres undefined) gave KB-V1 cytotox inactive and KB-3-1 cytotox inconclusive.
Cc1ccc(OCCOC(=O)c2c(-c3ccccc3)noc2C)cc1 was read as MCF10A rerep inconclusive, KB-V1 cytotox inconclusive, KB-3-1 cytotox inactive, SW480 rereplic 99% and ELG1 repair inh inconclusive.
Nc1c(C(=O)NCc2ccccc2)c2nc3ccccc3nc2n1-c1ccc2c(c1)OCO2 was read as MCF10A rerep 12%, KB-V1 cytotox inactive, KB-3-1 cytotox inactive, SW480 rereplic 5% and ELG1 repair inh inconclusive.
For CC(CNC(=O)c1cc(COc2ccc3ncccc3c2)on1)c1ccccc1 (centres undefined) the results were MCF10A rerep inconclusive, SW480 rereplic 2% and ELG1 repair inh 10µM*.
For O=C(NCc1ccc(F)cc1)c1ccc(CSCc2cccc(Cl)c2)o1 the results were KB-V1 cytotox inactive and KB-3-1 cytotox inactive.
`COc1ccccc1NC(=O)c1cnc(Nc2ccccc2OC)c2ccccc12` gave MCF10A rerep inconclusive, KB-V1 cytotox 9.2µM*, KB-3-1 cytotox 18µM*, SW480 rereplic 2.8µM* and ELG1 repair inh -30%.
Screening COc1cc2[nH]c(=S)n(Cc3ccc(C)cc3)c(=O)c2cc1OC returned MCF10A rerep 13µM*, KB-V1 cytotox inactive, KB-3-1 cytotox inactive, SW480 rereplic 20% and ELG1 repair inh inconclusive.
Screening COc1ccc2c(C)c(CCC(=O)NCc3ccccc3OC)c(=O)oc2c1 returned KB-V1 cytotox inactive and KB-3-1 cytotox inactive.
`CC(C)(C)OC(=O)N1CCC(c2c(C(=O)NC3CCN(Cc4ccccc4)CC3)cnn2-c2ccc(F)cc2F)CC1` gave KB-V1 cytotox inactive and KB-3-1 cytotox inactive.
`CCCc1sc(N/N=C/c2ccccn2)nc1-c1ccc(F)cc1` gave MCF10A rerep 0%, KB-V1 cytotox 10µM*, KB-3-1 cytotox inconclusive, SW480 rereplic -6% and ELG1 repair inh inconclusive.
